Results reported in PubChem BioAssay.
For some of these results: Potency and affinity values are given separately. The source made the active and inactive calls. Unless noted, how the calls were made is not given here.

How the values were obtained:
[1] = antimalarial activity against Dd2 strain (AID 2302;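 active means growth inhibition above 50% at the single 2 µM test dose, taken to imply half-maximal potency below 2 µM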;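 further: 0% = DMSO untreated growth and 100% = chloroquine plus artemisinin killed control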); details: P. falciparum Dd2 in RBCs, LDH growth readout, 72 h; at 2 µM; active compounds read high
[2] = HepG2 cytotoxicity, primary screen, cytotoxicity control for P. falciparum antimalarial project, cell-based, ATP luminescence (AID 2303;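 active means inhibition above 50%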;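 further: 0% = DMSO wells and 100% = digitonin-killed cells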); details: HepG2 viability, 24-48 h, at 10 µM, active compounds read high
[3] = target: L-lactate dehydrogenase (Plasmodium falciparum (isolate CDC / Honduras)) (UniProt Q27743); assay: PfLDH activity inhibition – cell lysate, 3D7 strain, counter-screen for P. falciparum growth inhibition project (AID 2304);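 further: 0% = vehicle and 100% = reference inhibitor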; details: P. falciparum 3D7 crude extract, LDH APAD/NBT absorbance; at 2 µM; active compounds read high
[4] = inhibition of 3D7 malaria parasite growth – strain 3D7 (AID 2306);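 further: 0% = DMSO wells and 100% = chloroquine plus artemisinin control wells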; details: P. falciparum 3D7 erythrocytic growth, LDH absorbance, 72 h; at 2 µM; active compounds read high
[5] = target: Calcium-dependent protein kinase 1 (Plasmodium falciparum (isolate 3D7)) (UniProt P62344); assay: PfCDPK1 kinase inhibitors, biochemical, TCAMS library (AID 1159585; cut-off not given, nearly all actives have IC50 up to about 0.98 µM;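 further: inhibitors leave more ATP so luminescence rises with inhibition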); details: recombinant PfCDPK1, Kinase-Glo ATP depletion luminescence
[6] = target: Plasmodium falciparum protein kinase 6 (PK6, PF3D7_1337100) (UniProt Q8IDW1); assay: PfPK6 kinase inhibitors, biochemical, TCAMS library (AID 1159586); details: recombinant PfPK6, Kinase-Glo ATP depletion luminescence
[7] = target: Protein kinase 7 (PK7), Plasmodium falciparum 3D7 (PF3D7_0213400) (UniProt Q7YTF7); assay: inhibition of Plasmodium PK7 catalytic activity – biochemical, TCAMS antimalarial set, Kinase-Glo luminescence (AID 1159587); details: recombinant PfPK7, Kinase-Glo ATP depletion luminescence
[8] = target: Calcium-dependent protein kinase 4 (Plasmodium falciparum (isolate 3D7)) (UniProt Q8IBS5); assay: PfCDPK4 kinase inhibitors, biochemical, TCAMS library (AID 1159588; cut-off not given, nearly all actives have IC50 up to about 0.91 µM); details: recombinant PfCDPK4, Kinase-Glo ATP depletion luminescence
Calcium-dependent protein kinase 4 (Plasmodium falciparum (isolate 3D7)), sequence (Q8IBS5 whole entry, looked up): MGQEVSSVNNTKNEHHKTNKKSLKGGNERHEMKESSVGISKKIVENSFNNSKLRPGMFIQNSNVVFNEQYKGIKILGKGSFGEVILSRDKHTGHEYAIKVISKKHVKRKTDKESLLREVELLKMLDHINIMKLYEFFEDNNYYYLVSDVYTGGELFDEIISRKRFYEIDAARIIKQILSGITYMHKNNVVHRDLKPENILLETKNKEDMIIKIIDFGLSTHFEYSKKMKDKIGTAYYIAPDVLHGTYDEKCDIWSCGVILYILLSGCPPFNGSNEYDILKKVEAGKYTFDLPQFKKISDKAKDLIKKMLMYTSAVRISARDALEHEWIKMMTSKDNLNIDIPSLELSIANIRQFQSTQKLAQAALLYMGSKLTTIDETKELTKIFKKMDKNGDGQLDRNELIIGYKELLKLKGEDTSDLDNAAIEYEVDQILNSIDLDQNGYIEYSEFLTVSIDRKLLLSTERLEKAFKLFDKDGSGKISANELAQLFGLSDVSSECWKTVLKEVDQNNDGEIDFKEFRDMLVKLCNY

Protein kinase 7 (PK7), Plasmodium falciparum 3D7 (PF3D7_0213400), sequence (Q7YTF7 1-343): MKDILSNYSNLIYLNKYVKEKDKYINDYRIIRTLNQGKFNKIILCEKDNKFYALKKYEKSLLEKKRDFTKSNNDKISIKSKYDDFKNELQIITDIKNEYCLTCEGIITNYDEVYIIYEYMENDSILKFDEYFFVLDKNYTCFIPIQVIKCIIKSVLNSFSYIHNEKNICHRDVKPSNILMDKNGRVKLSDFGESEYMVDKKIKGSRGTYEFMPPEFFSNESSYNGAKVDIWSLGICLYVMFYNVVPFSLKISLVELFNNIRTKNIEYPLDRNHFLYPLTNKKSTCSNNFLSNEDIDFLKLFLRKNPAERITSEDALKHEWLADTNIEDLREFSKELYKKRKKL
Calcium-dependent protein kinase 1 (Plasmodium falciparum (isolate 3D7)), sequence (P62344 whole entry, looked up): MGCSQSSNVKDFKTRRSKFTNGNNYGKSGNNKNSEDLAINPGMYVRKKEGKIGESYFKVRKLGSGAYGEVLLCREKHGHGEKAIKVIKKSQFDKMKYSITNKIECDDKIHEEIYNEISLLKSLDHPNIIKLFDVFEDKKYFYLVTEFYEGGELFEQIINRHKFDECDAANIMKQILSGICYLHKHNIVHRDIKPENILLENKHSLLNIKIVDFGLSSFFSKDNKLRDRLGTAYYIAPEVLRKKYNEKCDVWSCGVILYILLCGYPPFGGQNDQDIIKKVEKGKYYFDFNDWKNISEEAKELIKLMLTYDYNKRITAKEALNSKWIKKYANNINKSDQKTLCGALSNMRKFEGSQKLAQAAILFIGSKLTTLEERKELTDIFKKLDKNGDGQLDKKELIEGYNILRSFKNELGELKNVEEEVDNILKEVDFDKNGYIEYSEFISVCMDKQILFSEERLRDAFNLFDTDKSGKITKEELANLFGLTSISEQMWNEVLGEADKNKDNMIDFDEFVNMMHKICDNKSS
Plasmodium falciparum protein kinase 6 (PK6, PF3D7_1337100), sequence (Q8IDW1 1-305): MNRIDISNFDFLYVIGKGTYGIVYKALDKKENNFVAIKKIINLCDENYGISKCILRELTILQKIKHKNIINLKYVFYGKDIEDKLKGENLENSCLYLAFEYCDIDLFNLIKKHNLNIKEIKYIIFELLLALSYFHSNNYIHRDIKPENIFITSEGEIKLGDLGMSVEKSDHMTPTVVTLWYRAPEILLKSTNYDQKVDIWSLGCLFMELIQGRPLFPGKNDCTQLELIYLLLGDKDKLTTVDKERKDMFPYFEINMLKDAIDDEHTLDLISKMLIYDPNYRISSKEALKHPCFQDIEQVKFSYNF
L-lactate dehydrogenase (Plasmodium falciparum (isolate CDC / Honduras)), sequence (Q27743 whole entry, looked up): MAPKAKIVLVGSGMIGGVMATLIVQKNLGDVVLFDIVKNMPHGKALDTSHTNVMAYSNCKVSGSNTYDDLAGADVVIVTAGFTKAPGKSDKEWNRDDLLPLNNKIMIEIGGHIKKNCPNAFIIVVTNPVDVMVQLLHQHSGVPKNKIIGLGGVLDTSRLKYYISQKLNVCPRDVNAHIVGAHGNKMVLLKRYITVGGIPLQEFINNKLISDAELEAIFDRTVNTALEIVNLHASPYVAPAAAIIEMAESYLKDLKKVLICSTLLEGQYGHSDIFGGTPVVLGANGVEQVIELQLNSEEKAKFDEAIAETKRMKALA

C[C@@H]1CN(c2ccnc3ccc(Sc4ccc(Oc5ccccc5)cc4)cc23)C[C@H](C)N1
active: growth inhibition [1] 99% | growth inhibition [4] 100%
inactive: inhibition [2] 33% | inhibition [3] 7% | outcome [5] | outcome [6] | outcome [7] | outcome [8]

COc1ccc2nccc([C@@H](O)CN3CCC(NC(=O)c4cc5c(F)cc(F)cc5[nH]4)CC3)c2n1
active: growth inhibition [1] 74% | growth inhibition [4] 101%
inactive: inhibition [2] 32% | inhibition [3] -3% | outcome [5] | outcome [6] | outcome [7] | outcome [8]

CC(C)N1CCN(C(=O)c2ccc(CNCCCN3CCN(c4cccc(Cl)c4Cl)CC3)s2)CC1
inactive: growth inhibition [1] 44% | inhibition [3] -3% | outcome [5] | outcome [6] | outcome [7] | outcome [8]
active: inhibition [2] 51% | growth inhibition [4] 102%

Cn1cnc(CCNC(=O)c2ccc(-c3ccc(-c4nc5ccc(C(F)(F)F)cc5[nH]4)s3)cc2)c1
inactive: inhibition [3] -2% | outcome [5] | outcome [6] | outcome [7] | outcome [8]
active: growth inhibition [1] 99% | inhibition [2] 75% | growth inhibition [4] 102%

Cc1c(CNCCN2CCCCC2)c(C(=O)O)c(C)n1Cc1ccc(Cl)cc1
active: growth inhibition [1] 93% | growth inhibition [4] 97%
inactive: inhibition [2] 4% | inhibition [3] -6% | outcome [5] | outcome [6] | outcome [7] | outcome [8]

O=C(c1cccs1)N(Cc1cccc(-c2ccc(CNCCc3ccccc3)cc2)c1)C1CCN(Cc2ccccc2)CC1
active: growth inhibition [1] 76% | growth inhibition [4] 95%
inactive: inhibition [2] 3% | inhibition [3] -3% | outcome [5] | outcome [6] | outcome [7] | outcome [8]

CC(C)C[C@@H](C(=O)Nc1ccc(Cc2ccc(NC(=O)[C@H](CC(C)C)N(C)C(=O)OC(C)(C)C)cc2)cc1)N(C)C(=O)OC(C)(C)C
inactive: inhibition [2] 17% | inhibition [3] 2% | outcome [5] | outcome [6] | outcome [7] | outcome [8]
active: growth inhibition [1] 57% | growth inhibition [4] 92%

COc1ccc2nccc(N3CCC(NCCNS(=O)(=O)c4ccc5c(c4)NC(=O)CS5)C3)c2n1 (centres undefined)
inactive: growth inhibition [1] 18% | inhibition [2] 12% | inhibition [3] 2% | outcome [5] | outcome [6] | outcome [7] | outcome [8]
active: growth inhibition [4] 97%

CCc1nnc2sc(-c3cccc(NC(=O)c4ccc(C)c([N+](=O)[O-])c4)c3)nn12
inactive: growth inhibition [1] 46% | inhibition [2] 10% | inhibition [3] 4% | outcome [5] | outcome [6] | outcome [7] | outcome [8]
active: growth inhibition [4] 82%

COc1ccc2nccc([C@@H](O)CN3CCC(NCc4nc5ccccc5[nH]4)CC3)c2c1
active: growth inhibition [4] 92%
inactive: growth inhibition [1] 2% | inhibition [2] 41% | inhibition [3] 4% | outcome [5] | outcome [6] | outcome [7] | outcome [8]

CC1(C)N=C(N)N=C(N)N1OCc1ccc2ccccc2c1
inactive: inhibition [3] -9% | outcome [5] | outcome [6] | outcome [7] | outcome [8]
active: growth inhibition [1] 97% | inhibition [2] 65% | growth inhibition [4] 94%

COc1cc2nc(N[C@@H](CO)c3ccccc3)nc(NCc3ccccc3)c2cc1OC
inactive: inhibition [2] 6% | inhibition [3] 1% | outcome [5] | outcome [6] | outcome [7] | outcome [8]
active: growth inhibition [1] 71% | growth inhibition [4] 101%

Fc1ccc(Nc2ccnc3cc(-c4cccc(CNCCN5CCOCC5)c4)ccc23)c(Cl)c1
active: growth inhibition [1] 99% | growth inhibition [4] 100%
inactive: inhibition [2] 26% | inhibition [3] -1% | outcome [5] | outcome [6] | outcome [7] | outcome [8]

c1ccc(CNCc2cccc(-c3ccc(-c4nc5ccccc5[nH]4)s3)c2)cc1
inactive: inhibition [2] 8% | inhibition [3] 3% | outcome [5] | outcome [6] | outcome [7] | outcome [8]
active: growth inhibition [1] 63% | growth inhibition [4] 95%

O=C(Nc1cccc(-c2ccc(-c3nc4ccc(F)cc4[nH]3)cc2)c1)Nc1ccc(F)c(F)c1F
active: growth inhibition [1] 98% | inhibition [2] 53% | growth inhibition [4] 98%
inactive: inhibition [3] 3% | outcome [5] | outcome [6] | outcome [7] | outcome [8]

c1ccc(COc2ccnc(NCCCOc3cccc(CN4CCCCC4)c3)c2)cc1
active: growth inhibition [1] 51% | growth inhibition [4] 101%
inactive: inhibition [2] 22% | inhibition [3] -2% | outcome [5] | outcome [6] | outcome [7] | outcome [8]

O=C(C=Cc1ccc(-c2ccccc2)cc1)N1CCC(CCN2CCC(c3c[nH]c4ccccc34)CC2)CC1
active: growth inhibition [4] 87%
inactive: growth inhibition [1] 16% | inhibition [2] 44% | inhibition [3] 2% | outcome [5] | outcome [6] | outcome [7] | outcome [8]

O=c1cc(-c2cccc(C(F)(F)F)c2)nc(Nc2ccc(Cl)c(Cl)c2)[nH]1
active: growth inhibition [1] 97% | inhibition [2] 57% | growth inhibition [4] 97%
inactive: inhibition [3] -2% | outcome [5] | outcome [6] | outcome [7] | outcome [8]

CCc1ccc(NC(=O)c2ccc(CN3CCCN(Cc4cccc(C)c4)CC3)cc2)cc1
active: inhibition [2] 53% | growth inhibition [4] 80%
inactive: growth inhibition [1] -4% | inhibition [3] 1% | outcome [5] | outcome [6] | outcome [7] | outcome [8]

CC(C)CC(=O)N1CCNC[C@@H]1C(=O)NC1CC1
inactive: growth inhibition [1] -2% | inhibition [2] -7% | inhibition [3] -4% | outcome [5] | outcome [6] | outcome [7] | outcome [8]
active: growth inhibition [4] 82%

COc1cc(OC)cc(C(=O)Nc2ccc(Nc3nc(C)cc(N(C)C)n3)cc2)c1
inactive: inhibition [2] 11% | inhibition [3] 1% | outcome [5] | outcome [6] | outcome [7] | outcome [8]
active: growth inhibition [1] 90% | growth inhibition [4] 100%

C=CCO[C@@H]1O[C@H](COC(c2ccccc2)(c2ccccc2)c2ccccc2)[C@@H](OC(C)=O)[C@H](OC(C)=O)[C@H]1NC(C)=O
inactive: inhibition [2] -1% | inhibition [3] -1% | outcome [5] | outcome [6] | outcome [7] | outcome [8]
active: growth inhibition [1] 66% | growth inhibition [4] 93%

O=C(NC1CC1)c1ccc(N2CCC(Cc3ccccc3)CC2)c([N+](=O)[O-])c1
inactive: inhibition [2] 12% | inhibition [3] -1% | outcome [5] | outcome [6] | outcome [7] | outcome [8]
active: growth inhibition [1] 83% | growth inhibition [4] 96%

COc1c(Br)cc(Br)cc1-c1ccc(CN2CC3CCC2CC3)[nH]1
active: growth inhibition [1] 100% | inhibition [2] 91% | growth inhibition [4] 98%
inactive: inhibition [3] -3% | outcome [5] | outcome [6] | outcome [7] | outcome [8]

CS(=O)(=O)Nc1ccc2[nH]cc(C3CCN(CC4CCC(NC(=O)/C=C/c5ccc(Cl)c(Cl)c5)CC4)CC3)c2n1 (centres undefined)
active: growth inhibition [4] 99%
inactive: growth inhibition [1] 10% | inhibition [2] 2% | inhibition [3] -5% | outcome [5] | outcome [6] | outcome [7] | outcome [8]

CC(C)CNCc1cccc(-c2cccc(CN(CCN(C)C)C(=O)Nc3ccccc3)c2)c1
inactive: inhibition [2] 34% | inhibition [3] 4% | outcome [5] | outcome [6] | outcome [7] | outcome [8]
active: growth inhibition [1] 62% | growth inhibition [4] 99%

CCn1ccc2c(N3CCCS3(=O)=O)cc(C(=O)N[C@@H](Cc3ccccc3)[C@H](O)CNC3CCCCC3)cc21
inactive: inhibition [2] -1% | inhibition [3] 1% | outcome [5] | outcome [6] | outcome [7] | outcome [8]
active: growth inhibition [1] 98% | growth inhibition [4] 97%

Nc1oc2c(CN3CCCCCC3)c(O)ccc2c(=O)c1-c1nc2ccccc2s1
active: growth inhibition [1] 99% | growth inhibition [4] 100%
inactive: inhibition [2] 12% | inhibition [3] 4% | outcome [5] | outcome [6] | outcome [7] | outcome [8]

COc1ccc(-c2ccc(Nc3cccc(S(=O)(=O)CCN4CCC(CCN(C)C)CC4)c3)nc2)cn1
active: growth inhibition [4] 100%
inactive: growth inhibition [1] 9% | inhibition [2] 44% | inhibition [3] 3% | outcome [5] | outcome [6] | outcome [7] | outcome [8]

CCc1ccc(NC(=O)c2ccc(CN3CCCN(Cc4cccs4)CC3)cc2)cc1
inactive: growth inhibition [1] -1% | inhibition [3] 0% | outcome [5] | outcome [6] | outcome [7] | outcome [8]
active: inhibition [2] 57% | growth inhibition [4] 87%

Cc1cc(NCC(C)C)c2[nH]nc(-c3ccccc3)c2n1
inactive: growth inhibition [1] 30% | inhibition [2] 9% | inhibition [3] 2% | outcome [5] | outcome [6] | outcome [7] | outcome [8]
active: growth inhibition [4] 99%

CN(C)c1ccc(-c2ccc(C(=O)NC3CCN(Cc4ccccc4F)CC3)s2)cc1
inactive: growth inhibition [1] 19% | inhibition [2] 30% | inhibition [3] -4% | outcome [5] | outcome [6] | outcome [7] | outcome [8]
active: growth inhibition [4] 88%

FC(F)(F)c1ccc2nc(-c3ccc(-c4ccc(CNCC5CCCO5)cc4)cc3)[nH]c2c1 (centres undefined)
active: growth inhibition [1] 100% | growth inhibition [4] 101%
inactive: inhibition [2] 33% | inhibition [3] -3% | outcome [5] | outcome [6] | outcome [7] | outcome [8]

COc1cc(NC2=C(c3ccccc3)C(=O)c3ccccc32)ccn1
inactive: inhibition [2] 7% | inhibition [3] 4% | outcome [5] | outcome [6] | outcome [7] | outcome [8]
active: growth inhibition [1] 96% | growth inhibition [4] 96%

Cc1nc(-c2cccc(C(=O)N(Cc3cncn3Cc3cccc(C(F)(F)F)c3)CC3CC3)c2)cs1
active: growth inhibition [4] 97%
inactive: growth inhibition [1] 17% | inhibition [2] 7% | inhibition [3] 4% | outcome [5] | outcome [6] | outcome [7] | outcome [8]

O=C(/C=C/c1ccc(Cl)c(Cl)c1)NCCCCCN1CCCN(C(=O)Nc2cccc(C(F)(F)F)c2)CC1
inactive: growth inhibition [1] -2% | inhibition [2] 45% | inhibition [3] 1% | outcome [5] | outcome [6] | outcome [7] | outcome [8]
active: growth inhibition [4] 96%

Cc1c(-c2cccc(NC(=O)C(C)(C)Oc3ccc(Cl)cc3)c2)nc2ncccn12
inactive: inhibition [2] 0% | inhibition [3] -3% | outcome [5] | outcome [6] | outcome [7] | outcome [8]
active: growth inhibition [1] 95% | growth inhibition [4] 98%

Cc1cc(N[C@@H](CC(C)C)C(=O)NC2CCCC2)nc(NCCc2ccc(F)cc2)n1
active: growth inhibition [4] 100%
inactive: growth inhibition [1] 47% | inhibition [2] 15% | inhibition [3] -2% | outcome [5] | outcome [6] | outcome [7] | outcome [8]
